# Laboratory results: PubChem BioAssay (NCATS)
# Records with an inconclusive call do not appear. Where a call stands in place of a potency, no number is given. Active and inactive are the calls of the source. Unless noted, calls follow the shape of the dose curve; as a rule, active = well fitted curve in the direction sought with a large enough effect; inconclusive = small, poorly fitted or top-dose-only effect, or another doubt; inactive = no such curve, though single readings can be large; an effect the other way counts as inactive or inconclusive.
# Key:
# [1] = qHTS Assay for Identification of Small Molecule Antagonists for NFkB Signaling Pathway. (AID 624479; calls by dose curve;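 also: pathway stimulated with TNF alpha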; also: potency is read from the fitted curve at half-maximal effect)
# [2] = Cytotoxicity counterscreen for NFkB agonists and antagonists (AID 624476);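 also: cells exposed to compound for 48 hours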; also: potency is read from the fitted curve at half-maximal effect
# [3] = qHTS Assay for Identification of Small Molecule Agonists for NFkB Signaling Pathway. (AID 624478);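 also: compounds tested together with TNF alpha at its EC50 of 10 pM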
# Procedure, shortened: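 Read-out: 460/530 nm emission at 405 nm excitation after 2 h LiveBLAzer loading; ME-180 NFkB-bla reporter cells exposed 5 h at 37 C to compounds with 10 pM TNF alpha final.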
# [4] = Cell Proliferation Assay against the TMD8 Cell Line (AID 651645); settings: TMD8 DLBCL cell line proliferation/viability; at 46.1 µM (top of the series) unless noted;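 also: cells exposed to compound for 48 h before reading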
# Procedure, shortened: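 Viability by CellTiter-Glo after 48 h compound exposure of 500 log-phase TMD8 cells per well (RPMI, 5% FBS). Percent activity scaled between DMSO (100%) and 9.2 uM final bortezomib (0%).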
# [5] = Cell Proliferation Assay against the HBL1 Cell Line (AID 651646); settings: HBL1 DLBCL cells; at 46.1 µM (top of the series) unless noted;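 also: cells exposed to compound for 48 h before reading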
# Procedure, shortened: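 CellTiter-Glo luminescence after 48 h compound exposure at 37C gives percent activity, with DMSO as 100% and 9.2 uM bortezomib final as 0%. Cells: 500 log-phase HBL1 per well, RPMI plus 5% FBS.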
# [6] = Cell Proliferation Assay against the TMD8 Cell Line (Caspase readout at 16 hrs) (AID 651712); also: potency is read from the fitted curve at half-maximal effect
# Procedure, shortened: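 Caspase-Glo luminescence measured apoptosis after a 16 h, 37 C compound exposure of TMD8 cells (500 cells/well, 5% FBS RPMI). DMSO set 0% and bortezomib at 9.2 uM final set 100% activity.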
# [7] = Cell Proliferation Assay against the TMD8 Cell Line (Caspase readout at 8 hrs) (AID 651713); also: potency is read from the fitted curve at half-maximal effect
# Procedure, shortened: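 Apoptosis readout: caspase 3/7 luminescence (Caspase-Glo), 15 min RT. Cells: TMD8, 500/well, RPMI + 5% FBS, no phenol red. Exposure 8 h, 37C. % activity vs DMSO = 0, bortezomib 9.2 uM final = 100.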
# [8] = S16 Schwann cell viability assay (CellTiter-Glo assay) (AID 624031);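 also: cellular ATP luminescence as a viability measure; nearly all actives have a fitted effect of over 70% in size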
# Procedure, shortened: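 Native S16 rat Schwann cells in DMEM/10% FBS without phenol red were incubated overnight, then exposed to compounds for 24 h at 37 °C/5% CO2. Viability was read as ATP luminescence (CellTiter-Glo), normalized to no-cell wells and DMSO (0%).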
# [9] = S16 Schwann cell PMP22 intronic element firefly luciferase assay (AID 624032); also: nearly all actives have a fitted effect of over 30% in size
# Procedure, shortened: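 Luciferase reporter of PMP22 intronic-element expression in stably transfected S16 rat Schwann cells, read by ONE-Glo luminescence after 24 h compound exposure at 37 C. Activity scaled between DMSO (0%) and positive-control PTC124; concentration-effect curves quality-classified.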
# [10] = S16 Schwann cell PMP22 intronic element beta-lactamase assay (AID 624044; calls by dose curve; also: nearly all actives have a fitted effect of over 15% in size)
# Procedure, shortened: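 Beta-lactamase reporter under a PMP22 intronic regulatory element in stable S16 rat Schwann cells; 24 h compound exposure. 460 nm blue signal normalized between DMSO (0%) and potassium clavulanate, with 535 nm FRET tracking viability; curves classed by r2 and response.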
# [11] = qHTS of Trypanosoma Brucei Inhibitors: LOPAC Validation (AID 624147)
# Procedure, shortened: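 TbPYK + substrate in 50 mM TEA pH 7.2, 100 mM KCl, 10 mM MgCl2, 0.05% BSA, 0.01% Tween-20; cpd pinned; ADP 130 uM final; 45 min RT; Kinase-Glo Plus 10 min; luminescence endpoint.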
# [12] = target: Glucagon-like peptide 1 receptor (Homo sapiens) (UniProt P43220); test: qHTS of GLP-1 Receptor Agonists: LOPAC Validation (AID 624148);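 also: luminescence from a luciferase reporter switched on by cAMP; higher luminescence signal means agonism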
# Sequence of Glucagon-like peptide 1 receptor (Homo sapiens) (P43220 whole entry, looked up): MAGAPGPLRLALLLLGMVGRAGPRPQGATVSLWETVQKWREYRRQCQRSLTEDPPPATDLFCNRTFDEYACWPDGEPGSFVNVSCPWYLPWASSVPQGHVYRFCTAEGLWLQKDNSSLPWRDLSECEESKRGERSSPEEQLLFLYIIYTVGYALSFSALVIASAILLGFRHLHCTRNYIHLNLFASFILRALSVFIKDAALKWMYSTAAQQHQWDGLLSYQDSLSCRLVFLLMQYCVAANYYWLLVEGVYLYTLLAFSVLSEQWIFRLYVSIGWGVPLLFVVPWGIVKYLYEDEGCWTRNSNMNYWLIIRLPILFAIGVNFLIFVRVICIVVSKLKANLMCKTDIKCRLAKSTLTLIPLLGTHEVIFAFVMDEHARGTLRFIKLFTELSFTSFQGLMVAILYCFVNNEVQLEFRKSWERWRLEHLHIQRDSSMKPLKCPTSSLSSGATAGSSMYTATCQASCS
# Procedure, shortened: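 Agonism scored as increased luciferase luminescence driven by cAMP in HEK293 clones carrying GLP-1R. Cells settled 12 hours, received compound for 4-6 hr at 37 deg C, 5% CO2, and were read after 12 min detection reagent at RT.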
# [13] = qHTS of Nrf2 Activators: LOPAC Validation (AID 624149)
# Procedure, shortened: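 AREc32_Fluc cells, 1000/well, OPTI-MEM + 5% FBS, o/n 37 deg C 5% CO2; compound pin-transfer, 24 hr 37 deg C; Steady-Glo 30 min RT, luminescence read.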
# [14] = HTS Assay for Allosteric Antagonists of the Human D2 Dopamine Receptor: Hit Validation in HTRF (AID 624455)
# Procedure, shortened: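 HTRF read-out; cells stably expressing D1 receptor; hits scored for inhibition of D1-mediated response. Primary screen: calcium flux, force-coupled inducible Hek293 Trex D2 line, antagonism vs EC80 dopamine.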
# [15] = target: Glutaminase kidney isoform, mitochondrial (Homo sapiens) (UniProt O94925); test: qHTS for Inhibitors of Glutaminase (GLS): LOPAC Validation (AID 624146);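 also: glutamate product detected by oxidase and peroxidase coupled Amplex red fluorescence gain; nearly all actives have a fitted effect of over 60% in size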
# Sequence of Glutaminase kidney isoform, mitochondrial (Homo sapiens) (O94925 whole entry, looked up, canonical isoform): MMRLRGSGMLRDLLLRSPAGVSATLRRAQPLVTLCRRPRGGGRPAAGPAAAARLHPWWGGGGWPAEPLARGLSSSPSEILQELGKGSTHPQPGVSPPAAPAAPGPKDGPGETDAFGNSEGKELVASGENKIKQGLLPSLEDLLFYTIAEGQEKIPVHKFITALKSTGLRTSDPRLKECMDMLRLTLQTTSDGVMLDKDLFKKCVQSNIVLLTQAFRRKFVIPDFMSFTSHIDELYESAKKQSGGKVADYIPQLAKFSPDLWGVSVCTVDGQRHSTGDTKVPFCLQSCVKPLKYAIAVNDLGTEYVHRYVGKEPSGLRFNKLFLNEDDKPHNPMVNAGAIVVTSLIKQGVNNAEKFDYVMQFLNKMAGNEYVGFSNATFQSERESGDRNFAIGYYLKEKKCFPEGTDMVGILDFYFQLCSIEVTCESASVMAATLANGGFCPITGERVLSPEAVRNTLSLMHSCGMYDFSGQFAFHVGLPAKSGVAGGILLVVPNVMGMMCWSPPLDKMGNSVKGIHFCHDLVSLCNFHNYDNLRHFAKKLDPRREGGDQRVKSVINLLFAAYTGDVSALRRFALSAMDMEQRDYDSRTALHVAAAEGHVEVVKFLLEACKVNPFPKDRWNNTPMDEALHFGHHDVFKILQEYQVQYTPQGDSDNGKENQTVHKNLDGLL
# Procedure, shortened: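 hKGA in 45 mM KH2PO4 pH 8.2, 0.02% Tween-20 with pin-transferred compounds; 1 mM L-glutamine (stock) plus glutamate oxidase/HRP/Amplex Red coupling added. Fluorescence read initially and after 30 min at RT.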
# [16] = target: Luciferin 4-monooxygenase (Photinus pyralis) (UniProt P08659); test: Biochemical firefly luciferase enzyme assay for NPC (AID 624030);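 also: purified P. pyralis luciferase at 10 nM with luciferin and ATP substrate; nearly all actives have a fitted effect of over 70% in size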
# Sequence of Luciferin 4-monooxygenase (Photinus pyralis) (P08659 whole entry, looked up): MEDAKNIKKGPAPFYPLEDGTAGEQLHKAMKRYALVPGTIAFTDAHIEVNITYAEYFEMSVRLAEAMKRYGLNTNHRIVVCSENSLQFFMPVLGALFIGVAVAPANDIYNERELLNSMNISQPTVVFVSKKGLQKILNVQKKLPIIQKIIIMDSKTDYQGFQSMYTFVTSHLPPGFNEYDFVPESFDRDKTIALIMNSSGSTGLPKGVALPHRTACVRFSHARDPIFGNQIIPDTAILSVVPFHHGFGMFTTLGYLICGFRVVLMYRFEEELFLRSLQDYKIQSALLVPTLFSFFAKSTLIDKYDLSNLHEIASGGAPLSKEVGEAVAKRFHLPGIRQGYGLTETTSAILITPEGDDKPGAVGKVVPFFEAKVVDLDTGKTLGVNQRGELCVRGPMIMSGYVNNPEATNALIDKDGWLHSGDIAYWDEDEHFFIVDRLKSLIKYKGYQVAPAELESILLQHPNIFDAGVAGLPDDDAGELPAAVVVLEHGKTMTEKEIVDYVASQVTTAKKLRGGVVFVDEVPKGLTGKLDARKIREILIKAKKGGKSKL
# Procedure, shortened: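 Direct inhibition of firefly luciferase enzyme (10 nM final, 50 mM Tris Acetate) assessed by luminescence within 5 minutes. Percent activity scaled between DMSO and PTC124 positive control, with concentration-effect curves classified by fit quality and response.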
smiles,measurement,setting,value
C[C@@]12O[C@@H](C[C@]1(O)CO)n1c3ccccc3c3c4c(c5c6ccccc6n2c5c31)CNC4=O,Potency,[1],1.49 µM (active)
Cc1cnc(Nc2ccc(F)cc2Cl)nc1-c1c[nH]c(C(=O)N[C@H](CO)c2cccc(Cl)c2)c1,Potency,[2],26.4 µM (active)
same,Potency,[1],16.8 µM (active)
CC[C@@H](C(=O)O)C1CC[C@H](C)C([C@@H](C)[C@H](O)[C@H](C)C(=O)[C@H](CC)C2O[C@]3(C=C[C@@H](O)[C@]4(CC[C@@](C)(C5CC[C@](O)(CC)[C@H](C)O5)O4)O3)[C@H](C)C[C@@H]2C)O1 (stereo not given in full),Potency,[2],8.33 µM (active)
same,Potency,[1],11.9 µM (active)
CC(=O)Nc1ccc(OC[C@](C)(O)C(=O)Nc2ccc([N+](=O)[O-])c(C(F)(F)F)c2)cc1,Potency,[2],inactive
same,outcome,[3],inactive
same,Potency,[1],inactive
same,viability (% of control),[4],86.6%
same,"viability, percent of control",[5],96.7%
same,Potency,[6],inactive
same,Potency,[7],inactive
Cc1c(C(=O)Nc2cccc(C(F)(F)F)c2)cc(-c2ccccc2)n1CCCN1CCOCC1,Potency,[2],inactive
same,outcome,[3],inactive
same,viability (% of control),[4],3.39%
same,"viability, percent of control",[5],18.7%
C=CCN1CC[C@]23CCCCC2[C@H]1Cc1ccc(O)cc13 (stereo not given in full),Potency,[8],inactive
same,Potency,[9],inactive
same,Potency,[10],inactive
same,outcome,[11],inactive
same,outcome,[12],inactive
same,outcome,[13],inactive
same,Potency,[14],inactive
CC(C)(C)c1[nH]cnc1C=c1[nH]c(=O)c(=Cc2ccccc2)[nH]c1=O,Potency,[2],18.7 µM (active)
same,Potency,[1],16.8 µM (active)
same,Potency,[6],0.0235 µM (active)
same,Potency,[7],0.059 µM (active)
C/C=C(/C)C(=O)O[C@H]1C(C)=C2[C@H]([C@@H]1OC(=O)CCCCCCC)[C@@](C)(OC(C)=O)C[C@H](OC(=O)CCC)[C@@]1(O)[C@H]2OC(=O)[C@@]1(C)O,Potency,[15],inactive
same,outcome,[11],inactive
same,outcome,[12],inactive
same,outcome,[13],inactive
same,Potency,[14],inactive
C=CCON=C(C[C@H]1O[C@@H]2O[C@]3(C)CC[C@@H]4[C@H](C)CC[C@@H]([C@H]1C)[C@@]24OO3)[C@H]1O[C@@H]2O[C@]3(C)CC[C@H]4[C@H](C)CC[C@@H]([C@@H]1C)[C@@]24OO3,outcome,[3],inactive
same,Potency,[1],16.8 µM (active)
same,viability (% of control),[4],10.2%
same,"viability, percent of control",[5],30.4%
same,Potency,[6],0.0833 µM (active)
same,Potency,[7],inactive
CC(=O)OCC1=C(C(=O)O)N2C(=O)[C@@H](N)[C@@H]2SC1,Potency,[8],inactive
same,Potency,[10],inactive
C#CCOC(=O)C1=CCCN(C)C1,outcome,[11],inactive
same,outcome,[12],inactive
same,outcome,[13],inactive
same,Potency,[14],inactive
O=C(Nc1cc(C(F)(F)F)cc(C(F)(F)F)c1)c1cc(Cl)ccc1O,Potency,[1],14.9 µM (active)
Cc1ccc(Cl)c(O)c1,Potency,[8],inactive
same,Potency,[9],inactive
CCCCN1CCC(CNC(=O)c2c3n(c4ccccc24)CCCO3)CC1,viability (% of control),[4],119%
COc1cc2c(cc1O)CC[C@@H]1[C@@H]2CC[C@]2(C)[C@@H](O)CC[C@@H]12,"viability, percent of control",[5],37.3%
CC1CC(C)C(=O)C(C(O)CC2CC(=O)NC(=O)C2)C1 (stereo not given),Potency,[2],inactive
same,outcome,[3],inactive
same,Potency,[1],1.09 µM (active)
same,viability (% of control),[4],1.51% [at 92.2 µM]
same,"viability, percent of control",[5],43.6% [at 92.2 µM]
same,Potency,[6],1.91 µM (active)
same,Potency,[7],17.1 µM (active)
CO/C=C(/C(=O)OC)c1ccccc1Oc1cc(Oc2ccccc2C#N)ncn1,Potency,[16],inactive
O=C(Cc1ccc(Cl)c(Cl)c1)N1CCCCC1CN1CCCC1 (stereo not given),Potency,[15],inactive
same,outcome,[11],inactive
same,outcome,[12],inactive
same,outcome,[13],inactive
same,Potency,[14],inactive
c1ccc(C2(c3ccccc3)CC2C2=NCCN2)cc1 (stereo not given),Potency,[8],inactive
same,Potency,[9],inactive
same,Potency,[10],inactive
same,outcome,[11],inactive
same,outcome,[12],inactive
same,outcome,[13],inactive
same,Potency,[14],inactive
CC[C@H](CO)Nc1nc(NCc2ccccc2)c2ncn(C(C)C)c2n1,Potency,[1],11.9 µM (active)
C1=CCOCc2cc(ccc2OCCN2CCCC2)Nc2nccc(n2)-c2cccc(c2)OCC1,Potency,[1],0.943 µM (active)
O=C(Oc1ccc([N+](=O)[O-])cc1)N1CCC(C(O)(c2ccc3c(c2)OCO3)c2ccc3c(c2)OCO3)CC1,Potency,[2],inactive
same,outcome,[3],inactive
same,Potency,[1],inactive
same,viability (% of control),[4],68.8%
same,"viability, percent of control",[5],72%
same,Potency,[7],inactive
Cc1ccccc1-n1c(Cn2cnc3c(N)ncnc32)nc2cccc(C)c2c1=O,Potency,[2],13.2 µM (active)
same,outcome,[3],inactive
same,Potency,[1],inactive
same,viability (% of control),[4],15.8%
same,"viability, percent of control",[5],62.6%
COC(=O)[C@@H](N)CCCN=C(N)N[N+](=O)[O-],Potency,[16],inactive
same,Potency,[8],inactive
same,Potency,[9],inactive
same,Potency,[10],inactive
same,outcome,[11],inactive
same,outcome,[12],inactive
same,outcome,[13],inactive
same,Potency,[14],inactive
